46 molecules from PubChem BioAssay AID2685 (National Center for Advancing Translational Sciences (NCATS), 2010) can be followed below.

Screen size: about 320,000 compounds; about 2,100 (0.66%) were called active. Roughly 53% stayed inconclusive and do not appear here. Calls come from the whole dose curve; as a rule, active = well fitted inhibition curve with a large enough effect in the signal ratio, with a control signal flat (not every such curve was filed as active); inconclusive = small, poorly fitted or top-dose-only effect, or effect the other way, or a change in a side signal; inactive = flat fitted curve, though single readings scatter; the % refers to the signal ratio. The full list was thinned out, with actives kept by preference.
Potency is the fitted concentration of half-maximal effect.

A short description of the assay: qHTS Assay for Lipid Storage Modulators in Drosophila S3 Cells.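 For cell number change: cells counted by Cell Tracker Red CMTPX staining in the red channel.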 For lipid storage change, negative = inhibition: % is set by controls: 0 for no effect and ±100 for the full control effect. The note with it: BODIPY lipid droplet fluorescence, 18-24 h, cells fed with added oleic acid; cell number change: measured here: cell count max response; series mostly up to 46.1 µM; lipid storage change, negative = inhibition: at the top concentration. The method, boiled down:
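Laser-scanning cytometry quantifies lipid droplet accumulation (500–530 nm total intensity; droplet/cell object ratio) in oleic acid-fed (400 uM added) Drosophila S3 cells treated with a concentration series. 20 uM Triacsin C defined 100% inhibition.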
In general terms: qHTS replaces the single test concentration by a dilution series.
As for `CS(=O)(=O)N(CC(=O)N1CCN(c2ccccc2F)CC1)C1CCCCC1`, the “lipid storage change, negative = inhibition” value was -6.61% (inactive) and the cell number change is -9.38%.

For the molecule `CCC(C)[C@@H](C(=O)N1CCNCC1)n1cc(CCCN=C(N)N)nn1` (stereo partly specified), the “lipid storage change, negative = inhibition” value is -8.66% (inactive) and the cell number change worked out at -4.28%.

Consider `Fc1cccc(Nc2ncnc3[nH]ncc23)c1`, for which the call was inactive.

For `COc1ccccc1CNC(=O)c1cccs1`, the “lipid storage change, negative = inhibition” value was 14.8% (inactive) and the cell number change was -14%.

Regarding `O=C(COC(=O)CC12CC3CC(CC(Br)(C3)C1)C2)NC(=O)NCc1ccco1`, the “lipid storage change, negative = inhibition” value is -0.115% (inactive) and the cell number change was -9.1%.

`O=C(NC(Cc1ccccc1)C(=O)O)/C(=C/c1cccc(Br)c1)NC(=O)c1ccco1` (stereo unspecified): the Potency was 1.84 µM (active).

Consider `COc1ccc(Cl)cc1NC(=O)COC(=O)CNC(=O)c1ccc([N+](=O)[O-])c(C)c1`, for which the “lipid storage change, negative = inhibition” value is -1.38% (inactive) and the cell number change was 7.48%.

As for `CS(=O)(=O)c1ccc(S(=O)CC(=O)OCc2ccccc2)c([N+](=O)[O-])c1` (stereo unspecified), the Potency is 29.1 µM (active) and the cell number change turned out to be -65.2%.

As to `COc1ccc(CCNC(=O)COC(=O)c2cnc(C)cn2)cc1OC`, the “lipid storage change, negative = inhibition” value is 1.54% (inactive) and the cell number change turned out to be 5.11%.

Consider `O=C1/C(=C/c2cccs2)Cc2ccccc21`, for which the “lipid storage change, negative = inhibition” value is 2.15% (inactive) and the cell number change was 20.5%.

For the molecule `C=C(C)Cn1c(-c2ccncc2)n[nH]c1=S`, the molecule was called inactive and the cell number change amounted to -24.7%.

For `COc1cc(C=O)ccc1OCC(=O)Nc1ccccc1N1CCOCC1`, the Potency is 2.59 µM (active) and the cell number change is -24.3%.

With `O=C1CN(C(=O)COC(=O)Cc2ccsc2)c2ccccc2N1`, the “lipid storage change, negative = inhibition” value was 3.29% (inactive) and the cell number change was 4.09%.

Turning to `CCCNC(=S)Nc1ccc(Cl)cc1C`, the “lipid storage change, negative = inhibition” value is -8.54% (inactive) and the cell number change was found to be -19.9%.

Consider `CCn1cc(CNC(=O)c2ccc(OC3CCN(Cc4ccccn4)CC3)cc2)cn1`, for which the Potency was 3.66 µM (active) and the cell number change is -18.8%.

With `CCCCNC(=O)C1CCN(Cc2ccc(OCc3ccccc3)cc2)CC1`, the “lipid storage change, negative = inhibition” value is -3.1% (inactive) and the cell number change stood at -13%.

With `CC(C)C(NC(=O)OCc1ccccc1)C(=O)NCc1ccc(C(=O)O)cc1` (stereo unspecified), the “lipid storage change, negative = inhibition” value is 19.3% (inactive) and the cell number change is 18%.

On to `C/C(=N\Nc1nccnc1Cl)c1ccc([N+](=O)[O-])cc1`, for which the “lipid storage change, negative = inhibition” value was -8.27% (inactive) and the cell number change was -11.4%.

With `CCN(CC)CC(=O)Nc1cccc2c1C(=O)c1ccccc1C2=O`, the “lipid storage change, negative = inhibition” value is 2.18% (inactive) and the cell number change was determined as 7.09%.

Take `CCCCS(=O)(=O)N1CCC(C(=O)NCC2CCCO2)CC1` (stereo unspecified): the “lipid storage change, negative = inhibition” value is 0.205% (inactive) and the cell number change is 5.96%.

With `N#Cc1ccc2c(c1)nc1ccccn12`, the “lipid storage change, negative = inhibition” value is -3.29% (inactive) and the cell number change was 11.1%.

On to `Cc1cccc(-c2ccc3ncnc(NCc4cc(C)cs4)c3c2)c1`, for which the “lipid storage change, negative = inhibition” value is -4.08% (inactive) and the cell number change was 8.79%.

`COc1ccc(OC)c(S(=O)(=O)N2CCC(C(=O)N3CCCCCC3)CC2)c1`: the “lipid storage change, negative = inhibition” value was -21.6% (inactive) and the cell number change is 10.5%.

In the case of `COc1ccccc1NC(=O)/C(C#N)=C/c1cccnc1`, the call was inactive and the cell number change is 14.4%.

On to `Cc1cc(C(=O)COC(=O)/C=C/c2cccc(Br)c2)c(C)n1C`, for which the result was inactive.

For `CN(C)S(=O)(=O)c1cccc(C(=O)NCCOC(=O)c2cc(F)c(F)cc2Cl)c1`, the result was inactive and the cell number change is 5.13%.

As for `COc1ccc(-c2cc(C(=O)N3CCCCCC3)c3ccccc3n2)c(OC)c1`, the call was inactive.

On to `O=C(Nc1nncs1)c1ccccc1Br`, for which the Potency is 32.6 µM (active) and the cell number change is 9.55%.

As to `CCN(C(=O)COC(=O)c1cc(=O)c2ccccc2o1)c1c(N)n(Cc2ccccc2)c(=O)[nH]c1=O`, the “lipid storage change, negative = inhibition” value was -18.7% (inactive).

Regarding `Cc1cc(S(=O)(=O)NCc2ccccc2)ccc1OCC(=O)NCc1ccncc1`, the “lipid storage change, negative = inhibition” value was 6.29% (inactive) and the cell number change amounted to 13.5%.

Consider `CCc1ccc(CNC(=O)C2CCN(S(=O)(=O)N3CCC4(CC3)OCCO4)CC2)cc1`, for which the “lipid storage change, negative = inhibition” value was 2.59% (inactive) and the cell number change came to 0.101%.

For `Nc1c(-c2ccccc2)sc2ccc3ccccc3[n+]12`, the Potency was 1.3 µM (active) and the cell number change was 7.96%.

With `COc1ccc(/C=C/C(=O)N2CCN(c3ccccn3)CC2)c(OC)c1OC`, the “lipid storage change, negative = inhibition” value was -3.76% (inactive) and the cell number change was 5.19%.

Regarding `CN=C1SC(CC(=O)Nc2ccc(F)cc2F)C(=O)N1/N=C(\C)c1cccc(OCC(=O)O)c1` (stereo unspecified), the “lipid storage change, negative = inhibition” value is -8.34% (inactive) and the cell number change was 5.65%.

As to `CCSc1nnc(NC(=O)CSc2nnc(-c3c[nH]c4ccccc34)n2C)s1`, the Potency is 2.06 µM (active) and the cell number change was -1.84%.

As for `CC(C(=O)NCc1ccc2c(c1)OCO2)N(c1ccccc1)S(C)(=O)=O` (stereo unspecified), the molecule was classed as inactive and the cell number change is 7.31%.

As for `CCN(C(=O)COC(=O)CCCOc1ccccc1)c1c(N)n(Cc2ccccc2)c(=O)[nH]c1=O`, the “lipid storage change, negative = inhibition” value is -0.952% (inactive) and the cell number change stood at -12.5%.

With `Cc1cccc(NC(=O)c2cccc(N3C(=O)C4C5C=CC(C6CC56)C4C3=O)c2)c1` (stereo unspecified), the Potency is 1.3 µM (active) and the cell number change was found to be -23.8%.

With `Cc1cccn2c(CN(C)CC3Cc4ccccc4O3)c(C(=O)N3CCCCC3)nc12` (stereo unspecified), the molecule was called inactive and the cell number change was -1.06%.

As to `CC12C(=O)N(NC(=O)c3ccncc3)C(=O)C1C1C=CC2C1` (stereo unspecified), the “lipid storage change, negative = inhibition” value is 9.21% (inactive) and the cell number change was 6.42%.

Regarding `O=C1C(Cl)=C(N2CCCC2)C(=O)N1c1ccccc1F`, the Potency is 1.46 µM (active) and the cell number change is 2.93%.

Regarding `COc1ccc(C)cc1S(=O)(=O)N1CCCCC1`, the “lipid storage change, negative = inhibition” value is 9.28% (inactive) and the cell number change was 6.88%.

Consider `COC(=O)C(C)N(c1ccc(C)cc1)S(=O)(=O)c1c(C)[nH]c(=O)[nH]c1=O` (stereo unspecified), for which the Potency was 25.9 µM (active) and the cell number change came out at 6.83%.

For `CCn1nc(C)cc1C(=O)NC1CCCc2c1cnn2-c1ccc(C)c(C)c1` (stereo unspecified), the result was inactive and the cell number change was determined as -8.5%.

Consider `COc1ccc(OC)c(/C=C/C(=O)N2CCCc3ccccc32)c1`, for which the “lipid storage change, negative = inhibition” value was -2.46% (inactive).

Turning to `CC1(O)CC(=O)N(c2ccccc2)O1` (stereo unspecified), the “lipid storage change, negative = inhibition” value is -7.45% (inactive) and the cell number change turned out to be 5.56%.
